Screens as filed in PubChem.
FUS yeast rescue – rescues growth of FUS-expressing yeast; Potency, µM (titrated, usually from 76.6 µM), hits mostly activators; 390,000 compounds, 0.24% hits; S. cerevisiae FUS-expressing, growth rescue, OD600, 24 h;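 note: plate controls were DMSO vehicle for no effect and reference control for full effect; nearly all actives have a fitted effect of over 55% in size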
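Yeast FUS proteinopathy model; galactose-induced FUS (2%), starting OD 0.005. Cpds in dilution series, 24hr, 30C, 99% humidity. Abs 600 nm growth. Pos ctrl CP55940 (top 92uM final); neg ctrl DMSO.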
TDP43 rescue – TDP-43 toxicity inhibition in yeast | Potency, µM (doses to about 46.1 µM), inactives show at the top dose growth rescue (activation), usual class: activators | TDP-43 expressing yeast growth rescue, BacTiter-Glo, 24 h | 410,000 compounds, 1.8% hits; note: % of control where 0% means no effect; nearly all actives have a fitted effect of over 50% in size
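Readout is BacTiter-Glo luminescence of cell growth, so inhibitors register as activators. TDP-43-expressing yeast at OD600=0.02 in galactose medium, after raffinose pregrowth to mid-log, were incubated with compound for 24 hr at 30 deg C.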
Abeta yeast res – restores growth of yeast expressing A-beta42 peptide. yeast expressing A-beta42, growth rescue, OD600, 48 h; response scale: 0% DMSO, 100% iron-clioquinol control. Potency, µM (highest dose often 46.1 µM), most hits filed as activators. 410,000 compounds, 0.063% hits; note: nearly all actives have a fitted effect of over 55% in size
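Growth rescue measured by 600 nm absorbance after 48 h yeast culture at 30 C with compound. Values normalized between DMSO and an equimolar ferric chloride plus clioquinol control.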
aSyn yeast inh – alpha-synuclein toxicity inhibition in yeast; 370,000 compounds, 0.14% hits; Yeast expressing alpha-synuclein, growth rescue, BacTiter-Glo, 24 h; Potency, µM (top dose mostly 46.1 µM), for inactives: top-dose growth rescue (activation), actives largely listed as activators; note: % of control where 0% means no effect; nearly all actives have a fitted effect of over 65% in size
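Galactose-induced alpha-syn yeast (OD600=0.02, raffinose-pregrown) + pinned cpd, 24 hr, 30 deg C; growth by BacTiter-Glo luminescence. Growth restoration scores as activation.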
The depositor's hits bear a star; i = inactive; ? = inconclusive; . = no result given; [ ] = remark or other dose. Most compounds without a hit are left out; they make up all but 2.1% or so of the library. Calls come from the whole dose curve; as a rule, active = well fitted curve in the direction sought with a large enough effect; inconclusive = small, poorly fitted or top-dose-only effect, or another doubt; inactive = no such curve, though single readings can be large; an effect the other way counts as inactive or inconclusive. Potency is the fitted concentration of half-maximal effect.

SMILES	FUS yeast rescue	TDP43 rescue	Abeta yeast res	aSyn yeast inh
N/C(=N\OC(=O)CCCOc1ccccc1)c1ccccc1	i	25µM*	i	1%
O=C(N/N=C/C(Cl)=C/c1ccccc1)c1ccccn1	i	10µM*	i	-13%
Clc1ccc(CN2CCC(CNc3ncnc4onc(-c5ccc(Cl)cc5)c34)CC2)cc1	i	4%	i	.
Cc1ccn2c(=O)cc(COc3ccc(NC(=O)COc4ccc(C)c(C)c4)cc3)nc2c1	i	21%	i	.
CCc1nn(CCCC(=O)N2CCN(c3cccc(OC)c3)CC2)c(=O)c2cc3occc3n12	i	5%	i	.
Cc1ccc(CNc2ncnc3nc[nH]c23)cc1	.	.	.	-3%
CCN(CC)C(=O)CSc1nc2ccc(NC(=O)CSc3nccn3C)cc2s1	i	-7%	i	2%
COc1ccc2c(c1)-c1nc(NC(=O)c3cccs3)sc1CC2	?	18µM*	i	-2%
Cc1cc2nn(-c3ccccc3)nc2cc1NC(=O)COc1ccc(Cl)cc1	i	3%	i	.
COc1cc(/C=C/c2ccnc3ccccc23)cc(OC)c1OC	.	.	.	-8%
O=C(NC1CCCCC1)c1ccc(-c2ccccc2F)o1	.	13µM*	i	1%
COc1ccccc1-c1nc(-c2ccncc2)no1	i	11µM*	i	.
CCc1sc(-c2cc3cccc(OC)c3oc2=O)nc1-c1ccccc1	.	.	.	1%
COc1cc2nc(SCc3ccc(Cl)cc3Cl)n(Cc3cccs3)c(=N)c2cc1OC	i	25µM*	i	0%
Cc1cc(=O)n(CC(=O)N2CCN(c3ccccc3F)CC2)c2c1c(C)nn2C	i	?	i	.
CCCCN(C)C(=O)CSc1c2c(nc3ccc(Cl)cc13)CCCC2	i	0%	i	.
Cc1c(C(=O)NCc2ccc(F)cc2)sc2nc(-c3ccccc3)cn12	i	19%	i	.
Cc1ccccc1-n1c(-c2csc(C)c2C)n[nH]c1=S	i	?	4.5µM*	15%
Cc1ccc(NS(=O)(=O)c2cc(C(=O)NCCSc3ccc(C)cc3)ccc2C)cc1	i	-12%	i	18%
CCN(CC)CCOC(=O)c1ccc(NC(=O)c2nn(-c3ccc(C)cc3)c(=O)c3c2c2ccccc2n3C)cc1	i	-28%	i	.
C[C@H]([C@@H](N)C(=O)N[C@@H](C(=O)O)[C@@H]1O[C@H](n2ccc(=O)[nH]c2=O)[C@@H](O)[C@H]1O)[C@@H](O)c1ccc(O)cn1	i	4.5µM*	?	0%
O=C(COC(=O)/C=C/c1ccc(C(F)(F)F)cc1)NCC1CCCO1 (stereo not drawn)	i	25µM*	i	7%
COc1cc(C(O)c2nc(-c3cc(F)cc(F)c3)cs2)ccc1F (stereo not drawn)	i	35µM*	?	?
CCCCc1cc(=O)oc2c(C)c(OCC(=O)N3CCC(C(=O)O)(c4ccccc4)CC3)ccc12	28µM*	12%	i	-10%
O=C(Nc1cccc(C(F)(F)F)c1)c1ccc2c(c1)nnn2C1CCCC1	i	17%	i	.
SMILES	FUS yeast rescue	TDP43 rescue	Abeta yeast res	aSyn yeast inh
Cc1noc(C)c1-c1ccc(C(=O)NCc2cccs2)c2occc12	i	16µM*	i	-4%
CCOC(=O)c1ccc(NC2c3ccccc3C(=O)N2c2ccc(C)cn2)cc1 (stereo not drawn)	i	0%	i	4µM*
CCc1ccccc1NC(=O)c1ccc2c(c1)nnn2C1CCCC1	i	2%	i	.
O=C(C1COc2ccccc2O1)N1CCN(c2nc3c(F)cccc3s2)CC1 (stereo not drawn)	i	10µM*	13µM*	.
O=C(Oc1cc(Cl)ccc1Cl)c1ccc(N2CCOCC2)c([N+](=O)[O-])c1	i	?	5.6µM*	2%
CC(=O)Nc1ccc(C(=O)O)cc1	i	12%	i	-3%
O=C(Nc1cccc(NC(=O)c2ccc(-c3ccc(Br)cc3)o2)c1)c1ccccc1	i	-6%	i	1%
Cc1nc2ccc(NS(=O)(=O)c3ccc(F)cc3F)cc2s1	.	13µM*	i	20%
CCOc1ccccc1-c1nc(-c2ccncc2)no1	i	18µM*	i	10%
CCOC(=O)c1c(NC(=S)Nc2cccnc2)sc(C)c1C	i	13µM*	i	6%
COc1ccccc1Cc1c(-c2ccco2)nc2c3ccccc3ccn12	i	22µM*	i	1%
CCCCCOC(=O)c1c(N)n(CCOC)c2nc3ccccc3nc12	i	18µM*	i	3%
O=C(CSc1nc2c([nH]c3ccccc32)c(=O)n1-c1ccccc1F)Nc1ccccc1C(F)(F)F	i	21%	i	.
